Records with an inconclusive call do not appear. Calls of active or inactive are those of the source. Unless noted, calls follow the shape of the dose curve; as a rule, active = well fitted curve in the direction sought with a large enough effect in the repeat runs; inconclusive = weak or mixed curves; inactive = no such curve, though single readings can be large; an effect the other way counts as inactive or inconclusive.
How the values were obtained:
[1] = A CellTox Green Cytotoxicity Assay to monitor cytotoxicity in HepG2 cells - 16 hour (AID 1224876); also: nearly all actives have a fitted effect of over 45% in size
Summary of the method: (§1)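 Using 1536-well format, dye-containing HepG2 suspension was seeded, allowed 5 h at 37 C/5% CO2, dosed by pintool with compounds, positive and negative controls, and imaged for fluorescence across 40 h.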

[2] = qHTS RealTime-Glo MT Cell Viability Assay in HepG2 cells - 32 hour (AID 1224877); also: nearly all actives have a fitted effect of over 55% in size
Summary of the method: (§2)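 Luminescence read-out: viable HepG2 cells reduce a prosubstrate to a NanoLuc substrate, giving a signal proportional to live cell number. Reads taken at 0, 8, 16, 24, 32 and 40 h of compound exposure at 37 C.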

[3] = A CellTox Green Cytotoxicity Assay to monitor cytotoxicity in HepG2 cells - 24 hour (AID 1224878); also: nearly all actives have a fitted effect of over 45% in size
Summary of the method: as §1

[4] = A CellTox Green Cytotoxicity Assay to monitor cytotoxicity in HepG2 cells - 40 hour (AID 1224879); also: nearly all actives have a fitted effect of over 40% in size
Summary of the method: as §1

[5] = qHTS RealTime-Glo MT Cell Viability Assay in HEK293 cells - 0 hour (AID 1224880); also: top concentration of the series differs between compounds; nearly all actives have a fitted effect of over 45% in size
Summary of the method: (§3)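 Viable HEK293 cells reduce a cell-permeant prosubstrate; the product diffuses out and is consumed by NanoLuc in the medium to give light. Compounds went in after a 5 h incubation and plates were read over the treatment course.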

[6] = A CellTox Green Cytotoxicity Assay to monitor cytotoxicity in HEK293 cells - 32 hour (AID 1224881); also: nearly all actives have a fitted effect of over 40% in size
Summary of the method: (§4)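 Fluorescence intensity, read at 0, 8, 16, 24, 32 and 40 h of compound treatment, reflected dye binding to DNA of dead HEK293 cells; compounds (23 nL, DMSO) were added 5 h after plating cells with reagent.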

[7] = A CellTox Green Cytotoxicity Assay to monitor cytotoxicity in HepG2 cells - 0 hour (AID 1224882); also: nearly all actives have a fitted effect of over 35% in size
Summary of the method: as §1

[8] = A CellTox Green Cytotoxicity Assay to monitor cytotoxicity in HEK293 cells - 8 hour (AID 1224884); also: nearly all actives have a fitted effect of over 35% in size
Summary of the method: as §4

[9] = qHTS RealTime-Glo MT Cell Viability Assay in HepG2 cells - 16 hour (AID 1224885); also: nearly all actives have a fitted effect of over 50% in size
Summary of the method: as §2

[10] = A CellTox Green Cytotoxicity Assay to monitor cytotoxicity in HEK293 cells - 16 hour (AID 1224888); also: nearly all actives have a fitted effect of over 35% in size
Summary of the method: as §4

[11] = qHTS RealTime-Glo MT Cell Viability Assay in HepG2 cells - 0 hour (AID 1224889); also: nearly all actives have a fitted effect of over 50% in size
Summary of the method: as §2

[12] = A CellTox Green Cytotoxicity Assay to monitor cytotoxicity in HepG2 cells - 8 hour (AID 1224890); also: nearly all actives have a fitted effect of over 45% in size
Summary of the method: as §1

[13] = qHTS assay to identify small molecule antagonists of the estrogen receptor alpha (ER-alpha) signaling pathway using the BG1 cell line in the presence of 0.1 nM 17-beta-estradiol - cell viability counter screen (AID 1259241); also: nearly all actives have a fitted effect of over 40% in size
Summary of the method: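 VM7Luc4E2 cells (endogenous ER-alpha, 4×ERE-luciferase), hormone-starved 5 days in charcoal-stripped FBS, were treated with compounds plus 0.1 nM 17beta-estradiol for 22 hr at 37C; viability read in same wells as CellTiter-Fluor live-cell protease fluorescence.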

[14] = qHTS assay to identify small molecule antagonists of the androgen receptor (AR) signaling pathway using the MDA cell line in the presence of 0.5 nM R1881 - cell viability counter screen (AID 1259242); also: nearly all actives have a fitted effect of over 45% in size
Summary of the method: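 Viability of MDA-kb2 cells was multiplexed with the luciferase AR readout; after 16 hr with compounds and R1881 at 0.5 nM final, CellTiter-Fluor fluorescence was recorded.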

[15] = A CellTox Green Cytotoxicity Assay to monitor cytotoxicity in HepG2 cells - 32 hour (AID 1224883); also: nearly all actives have a fitted effect of over 50% in size
Summary of the method: as §1

[16] = qHTS RealTime-Glo MT Cell Viability Assay in HEK293 cells - 24 hour (AID 1224886); also: top concentration of the series differs between compounds; nearly all actives have a fitted effect of over 50% in size
Summary of the method: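 Nonlytic real-time viability readout: viable cells convert prosubstrate to NanoLuc substrate, giving luminescence proportional to live cell number. HEK293, 600 cells/well, compound added after 5 h, continuous culture at 37 C.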

[17] = qHTS RealTime-Glo MT Cell Viability Assay in HEK293 cells - 8 hour (AID 1224887)
Summary of the method: as §3

[18] = target: Estrogen receptor (Homo sapiens) (UniProt P03372); test: qHTS assay to identify small molecule antagonists of the estrogen receptor alpha (ER-alpha) signaling pathway using the BG1 cell line in the presence of 0.1 nM 17-beta-estradiol (AID 1259244); also: nearly all actives have a fitted effect of over 50% in size
Summary of the method: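 Estradiol at 0.1 nM (final) stimulates the endogenous ER-alpha of VM7Luc4E2 cells carrying an ERE-driven luciferase; compounds are co-incubated 22 h at 37C and luciferase output quantified by luminescence.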

[19] = qHTS assay to identify small molecule phospholipidosis (PLD) inducers (AID 1259344; active = well fitted curve in the direction sought with a large enough effect; an effect the other way counts as inactive or inconclusive)
Summary of the method: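 Phospholipidosis is scored by imaging LipidTOX-stained pits in HepG2 cells exposed to compound for 24 h at 37 C; pit counts and integrated intensities per well and per cell serve as outputs.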
% is scaled to controls: 0 for no effect and ±100 for the full control effect.

Estrogen receptor (Homo sapiens), sequence (P03372 whole entry, looked up): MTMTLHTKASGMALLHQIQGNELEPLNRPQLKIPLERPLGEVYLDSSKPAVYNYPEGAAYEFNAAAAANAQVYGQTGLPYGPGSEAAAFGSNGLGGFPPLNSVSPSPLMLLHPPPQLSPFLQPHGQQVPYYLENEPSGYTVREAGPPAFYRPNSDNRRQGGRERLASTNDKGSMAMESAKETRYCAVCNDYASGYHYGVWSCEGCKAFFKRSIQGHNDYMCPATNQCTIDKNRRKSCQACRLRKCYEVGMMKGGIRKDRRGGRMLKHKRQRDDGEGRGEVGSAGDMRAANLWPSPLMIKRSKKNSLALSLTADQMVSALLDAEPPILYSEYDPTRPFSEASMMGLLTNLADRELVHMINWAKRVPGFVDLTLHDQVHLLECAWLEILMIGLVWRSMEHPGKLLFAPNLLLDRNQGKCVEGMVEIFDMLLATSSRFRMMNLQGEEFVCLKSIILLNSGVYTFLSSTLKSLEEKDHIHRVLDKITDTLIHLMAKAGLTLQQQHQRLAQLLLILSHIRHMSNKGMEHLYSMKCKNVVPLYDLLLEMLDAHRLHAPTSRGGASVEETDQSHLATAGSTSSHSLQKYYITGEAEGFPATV

CCOC(CN1CCN(CC(C)C(=O)c2ccccc2)CC1)c1ccccc1 (configuration not stated)
inactive: cytotoxicity increase [1] -21.5% [at 15.8 µM] | activity change, negative = cytotoxic [2] 0.188% [at 15.8 µM] | cytotoxicity [3] -18.2% [at 15.8 µM] | cytotoxicity increase [4] -19.9% [at 15.8 µM] | activity change, negative = cytotoxicity [5] 0.0674% [at 15.8 µM] | cytotoxicity increase [6] -3.67% [at 15.8 µM] | cytotoxicity [7] -4.84% [at 15.8 µM] | cytotoxicity increase [8] -4.22% [at 15.8 µM] | activity change, negative = cytotoxic [9] 0.651% [at 15.8 µM] | activity change [10] -4.55% [at 15.8 µM, hits give high values] | activity change, negative = cytotoxicity [11] 0.232% [at 15.8 µM] | cytotoxicity increase [12] -9.59% [at 15.8 µM] | activity change, negative = cytotoxicity [13] -7.75% [at 19 µM] | viability change, negative = cytotoxic [14] -2.37% [at 19 µM]

CC1(C)Oc2ccc(C#N)cc2[C@@H](N2CCCC2=O)[C@@H]1O
inactive: Potency [1] | outcome [2] | Potency [3] | Potency [4] | Potency [5] | Potency [6] | Potency [7] | Potency [15] | outcome [9] | Potency [16] | Potency [17] | Potency [10] | Potency [11] | Potency [12] | outcome [13] | outcome [14] | outcome [18] | outcome [19]

O=C(CN1CCNCC1)NC1CCCCC1
inactive: Potency [1] | outcome [2] | Potency [3] | Potency [4] | Potency [5] | Potency [6] | Potency [7] | Potency [8] | outcome [9] | Potency [16] | Potency [17] | Potency [10] | Potency [11] | Potency [12] | outcome [13] | outcome [14] | outcome [19]

OC1(c2ccc(Cl)cc2)CCNCC1
inactive: Potency [1] | outcome [2] | Potency [3] | Potency [4] | Potency [5] | Potency [6] | Potency [7] | Potency [8] | outcome [9] | Potency [16] | Potency [17] | Potency [10] | Potency [11] | Potency [12] | outcome [13] | outcome [14] | outcome [18]

C=Cc1ccc(C(C)(C)C)cc1
inactive: Potency [1] | outcome [2] | Potency [3] | Potency [4] | Potency [5] | Potency [6] | Potency [15] | Potency [8] | outcome [9] | Potency [16] | Potency [17] | Potency [10] | Potency [11] | Potency [12] | outcome [13]

CC1(C)CC(OC(=O)CCCCCCCCC(=O)OC2CC(C)(C)NC(C)(C)C2)CC(C)(C)N1
inactive: cytotoxicity increase [1] -5.51% [at 15.8 µM] | activity change, negative = cytotoxic [2] 3.56% [at 15.8 µM] | cytotoxicity [3] -8.38% [at 15.8 µM] | cytotoxicity increase [4] -12% [at 15.8 µM] | activity change, negative = cytotoxicity [5] 17.6% [at 15.8 µM] | cytotoxicity increase [6] -5.67% [at 15.8 µM] | cytotoxicity [7] -7.52% [at 15.8 µM] | cytotoxicity increase [8] -2.02% [at 15.8 µM] | activity change, negative = cytotoxic [9] -0.753% [at 15.8 µM] | activity change, negative = cytotoxicity [16] 13.9% [at 15.8 µM] | activity change [10] -6.19% [at 15.8 µM, hits give high values] | activity change, negative = cytotoxicity [11] 5.75% [at 15.8 µM] | cytotoxicity increase [12] -0.141% [at 15.8 µM] | activity change, negative = cytotoxicity [13] -0.502% [at 19 µM] | viability change, negative = cytotoxic [14] 0.781% [at 19 µM]

CCC/C=C(\C=O)CC
inactive: Potency [1] | outcome [2] | Potency [3] | Potency [4] | Potency [5] | Potency [6] | Potency [7] | Potency [8] | outcome [9] | Potency [16] | Potency [17] | Potency [10] | Potency [11] | Potency [12] | outcome [13] | outcome [14]
